The record followed here is PubChem BioAssay (Tox21).

Structures are written as SMILES. Several values for one entry are separate records, joined by “and”; a condition that tells them apart may be missing. Equal values may be shown once. Inconclusive results are not listed. Where a structure was tested more than once in an assay, its records may differ in their call. Activity calls are given as the source filed them. Unless noted, the call rests on the fitted dose curve; in most records, active means well fitted curve in the direction sought with a large enough effect in the repeat runs; inconclusive means weak or mixed curves; inactive means no such curve, though single readings can be large; an effect the other way counts as inactive or inconclusive.

Test [1] in a line: qHTS assay to identify small molecule agonists of the peroxisome proliferator-activated receptor delta (PPARd) signaling pathway - cell viability counter screen (AID 743211). Further: nearly all actives have a fitted effect of over 55% in size. An outline of the steps:
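In the same wells used for beta-lactamase reporter measurement, cytotoxicity is scored by CellTiter-Glo. HEK293H PPARd-bla cells receive compound for 17 h at 37C following a 5 h settling period.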

Test [2] can be described thus: qHTS assay to identify small molecule agonists of the farnesoid-X-receptor (FXR) signaling pathway - cell viability counter screen (AID 743218). Further: nearly all actives have a fitted effect of over 45% in size. Further: potency means the concentration at half of the fitted maximal effect. An outline of the steps:
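Quantitative HTS counter screen measuring ATP-based viability via CellTiter-Glo luminescence in HEK 293T cells carrying a UAS-driven beta-lactamase reporter, after 16 h compound exposure at 37 C.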
Background: Quantitative high-throughput screening tests each substance at several concentrations.

Test [3] is described as follows: qHTS assay to identify small molecule antagonists of the farnesoid-X-receptor (FXR) signaling pathway - cell viability counter screen (AID 743221; active means well fitted cell-killing curve with a large enough effect in the repeat runs, not every such curve was filed as active; further: nearly all actives have a fitted effect of over 50% in size; further: potency means the concentration at half of the fitted maximal effect). An outline of the steps:
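Here viability was scored by luminescence after CellTiter-Glo addition to wells already read for beta-lactamase. Prior treatment: compound plus CDCA (50 uM final), 16 h, 37 C, HEK 293T FXR-bla cells.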

For test [4], the target named is Peroxisome proliferator-activated receptor delta (Homo sapiens) (UniProt Q03181). Put plainly: qHTS assay to identify small molecule agonists of the peroxisome proliferator-activated receptor delta (PPARd) signaling pathway (AID 743212; calls by dose curve;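 further: HEK293H cells with PPARd UAS beta-lactamase reporter GeneBLAzer system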). An outline of the steps: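 Beta-lactamase reporter readout: a ratiometric FRET signal from the LiveBLAzer substrate after 2 h at room temperature. Compound exposure at 37 °C in PPARδ-bla HEK293H cells driven by an upstream activator sequence.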
Sequence of Peroxisome proliferator-activated receptor delta (Homo sapiens) (Q03181 whole entry, looked up): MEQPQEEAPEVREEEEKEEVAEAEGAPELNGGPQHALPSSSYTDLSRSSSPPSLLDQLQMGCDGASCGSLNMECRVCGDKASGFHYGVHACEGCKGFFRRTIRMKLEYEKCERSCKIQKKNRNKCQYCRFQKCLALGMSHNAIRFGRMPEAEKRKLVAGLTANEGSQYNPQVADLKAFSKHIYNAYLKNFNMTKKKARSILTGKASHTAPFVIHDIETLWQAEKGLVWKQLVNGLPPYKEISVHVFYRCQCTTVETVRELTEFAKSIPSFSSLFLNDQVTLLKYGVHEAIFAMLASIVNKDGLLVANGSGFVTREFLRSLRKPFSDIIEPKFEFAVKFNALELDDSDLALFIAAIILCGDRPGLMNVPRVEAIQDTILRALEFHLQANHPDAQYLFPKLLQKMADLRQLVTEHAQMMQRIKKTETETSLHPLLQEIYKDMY

For test [5] the target is unchanged. As to the kind of experiment: qHTS assay to identify small molecule antagonists of the peroxisome proliferator-activated receptor delta (PPARd) signaling pathway (AID 743215; active means well fitted inhibition curve with a large enough effect in the signal ratio in the repeat runs, not every such curve was filed as active; the % refers to the signal ratio;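 further: cells stimulated with agonist L165041 at 300 nM final during compound exposure; series mostly up to about 62 µM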). An outline of the steps: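 Here, a reporter line (HEK293H, beta-lactamase under a UAS) measures PPARd signaling. Compounds are tested against agonist L165041 at 300 nM final concentration over 17 h at 37 C, with fluorescence read after substrate.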

Test [6] deals with Vitamin D3 receptor (Homo sapiens) (UniProt P11473). Put plainly: qHTS assay to identify small molecule agonists of the vitamin D receptor (VDR) signaling pathway (AID 743222; calls by dose curve). The procedure, abridged: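 Tox21 cell reporter format: VDR-bla line, 16 h compound exposure in 5% CO2 at 37C, then fluorescence intensity after 2 h with LiveBLAzer B/G FRET substrate.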
Sequence of Vitamin D3 receptor (Homo sapiens) (P11473 whole entry, looked up): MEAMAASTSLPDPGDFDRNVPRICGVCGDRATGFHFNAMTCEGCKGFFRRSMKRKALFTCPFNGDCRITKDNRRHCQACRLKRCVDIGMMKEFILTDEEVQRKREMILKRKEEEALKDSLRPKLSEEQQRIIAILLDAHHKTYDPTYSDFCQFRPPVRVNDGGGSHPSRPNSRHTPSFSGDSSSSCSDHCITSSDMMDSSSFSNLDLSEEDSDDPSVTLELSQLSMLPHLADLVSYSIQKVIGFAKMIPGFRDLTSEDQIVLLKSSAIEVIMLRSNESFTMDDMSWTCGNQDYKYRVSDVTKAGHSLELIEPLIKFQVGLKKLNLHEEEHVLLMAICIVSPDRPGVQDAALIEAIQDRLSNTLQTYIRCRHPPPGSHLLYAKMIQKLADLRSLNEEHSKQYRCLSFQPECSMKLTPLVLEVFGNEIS
The target is the same in test [7]. As to the kind of experiment: qHTS assay to identify small molecule antagonists of the vitamin D receptor (VDR) signaling pathway (AID 743223; active means well fitted inhibition curve with a large enough effect in the signal ratio in the repeat runs, not every such curve was filed as active; the % refers to the signal ratio). An outline of the steps: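 Inhibition of agonist-driven VDR signalling is scored in VDR-bla cells: 3 nM final 1alpha,25-dihydroxyvitamin D3 plus compound, 16 h at 37C, then beta-lactamase detection by FRET substrate fluorescence after 2 h.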

Test [8] in a line: qHTS assay to identify small molecule antagonists of the peroxisome proliferator-activated receptor delta (PPARd) signaling pathway - cell viability counter screen (AID 743213). Further: nearly all actives have a fitted effect of over 50% in size. An outline of the steps:
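Same-well viability: cells pre-incubated 5 h, dosed with compound plus 300 nM L165041, kept 17 h at 37 C, FRET substrate 2 h RT, then CellTiter-Glo 30 min RT and luminescence.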

The target of test [9] is Bile acid receptor (Homo sapiens) (UniProt Q96RI1). Put plainly: qHTS assay to identify small molecule antagonists of the farnesoid-X-receptor (FXR) signaling pathway (AID 743217; active means well fitted inhibition curve with a large enough effect in the signal ratio in the repeat runs, not every such curve was filed as active; the % refers to the signal ratio). The procedure, abridged: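 Test compounds are pin-transferred onto FXR-bla HEK 293T cells, then chenodeoxycholic acid is added at 50 uM final. After 16 h at 37 °C, LiveBLAzer B/G substrate is applied for 2 h at room temperature and fluorescence read.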
Sequence of Bile acid receptor (Homo sapiens) (Q96RI1 whole entry, looked up): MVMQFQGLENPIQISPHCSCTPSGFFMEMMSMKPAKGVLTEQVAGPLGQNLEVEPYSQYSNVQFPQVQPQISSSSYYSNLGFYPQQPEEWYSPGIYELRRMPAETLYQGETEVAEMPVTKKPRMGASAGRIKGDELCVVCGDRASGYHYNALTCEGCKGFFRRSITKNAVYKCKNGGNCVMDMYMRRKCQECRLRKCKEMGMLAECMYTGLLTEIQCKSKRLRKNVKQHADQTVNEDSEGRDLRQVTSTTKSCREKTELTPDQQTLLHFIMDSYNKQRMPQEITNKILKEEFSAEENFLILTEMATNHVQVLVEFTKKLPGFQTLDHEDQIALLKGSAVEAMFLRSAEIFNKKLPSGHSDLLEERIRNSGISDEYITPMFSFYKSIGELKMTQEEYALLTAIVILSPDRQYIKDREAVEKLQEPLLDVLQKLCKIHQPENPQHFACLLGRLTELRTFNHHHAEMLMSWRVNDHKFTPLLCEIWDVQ

For test [10] the target is unchanged. Put plainly: qHTS assay to identify small molecule agonists of the farnesoid-X-receptor (FXR) signaling pathway (AID 743220; active means well fitted activation curve with a large enough effect in the signal ratio in the repeat runs, not every such curve was filed as active; the % refers to the signal ratio). The procedure, abridged:
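FXR-UAS-bla HEK 293T cells carrying a UAS-driven beta-lactamase reporter were plated for 5 h at 37C/5% CO2, then exposed to DMSO-dissolved Tox21 10K compounds for 16 h at 37C. A LiveBLAzer B/G FRET substrate was loaded for 2 h at room temperature before fluorescence reading.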

Consider `O=C(O)c1cc(Oc2ccc(C(F)(F)F)cc2Cl)ccc1[N+](=O)[O-]`, for which the Potency entry in test [1], in test [2] and in test [3] was “inactive” throughout.
With `COc1cc(-c2ccc(N)c(OC)c2)ccc1N`, the Potency result in test [1], in [2] and in test [3] was “inactive” in each case. The outcome in test [4], in [5], in test [6] and in test [7] was inactive.
Regarding `CCCCCCCCCCCCCCCCCC(=O)O`, the Potency result in test [1], in test [2] and in test [3] was “inactive” each time. The compound was called inactive in test [8].
Take `Cc1ccc(N=C=O)cc1N=C=O`: the Potency entry in test [1], in test [2] and in [3] was “inactive” each time. The call in [8], in [6] and in [7] was inactive.
As for `CC(C)c1cccc(C(C)C)c1O`, the outcome in test [4], in test [8], in test [5], in [6] and in test [7] was inactive. In addition, the Potency entry in [2] and in [3] was “inactive” each time.
In the case of `CN(C)CCC#N`, the Potency result in test [1], in test [2] and in test [3] was “inactive” throughout. Besides, the compound was called inactive in test [4], in [5], in test [6] and in [7].
As for `O=[N+]([O-])c1ccc(Cl)cc1`, the Potency result in test [1], in test [2] and in test [3] was “inactive” each time. Also, the call in test [8], in test [6] and in [7] was inactive.
For `CCNc1nc(Cl)nc(NC(C)C)n1`, the compound was classed as inactive in [4], in [8], in [5], in test [6] and in [7]. Besides, the Potency result in test [2] and in test [3] was “inactive” in each case.
Take `COc1nc(NC(C)C)nc(NC(C)C)n1`: the Potency entry in [1], in test [2] and in test [3] was “inactive” in each case. Further, the compound was classed as inactive in test [4], in test [5], in test [9], in test [10], in test [6] and in test [7].
Regarding `CCOc1ccc(N)cc1`, the call in test [4], in test [8], in test [5], in test [9], in test [10] and in test [6] was inactive. Moreover, the compound was classed as inactive in [7]. For the same compound, the Potency entry in test [2] and in test [3] was “inactive” in each case.
Regarding `O=C(O)Cc1ccccc1`, the Potency entry in test [1], in test [2] and in test [3] was “inactive” throughout. Also, the result in test [8], in test [9], in test [10], in test [6] and in test [7] was inactive.
For the compound `O=P1(NCCCl)OCCCN1CCCl` (centres undefined), the Potency entry in [1], in test [2] and in [3] was “inactive” in each case. In test [8], the outcome was inactive.
With `Nc1ccc([As](=O)(O)O)cc1`, the Potency entry in test [1], in test [2] and in test [3] was “inactive” in each case. Also, the outcome in test [4], in test [5] and in [6] was inactive.
For the compound `Oc1ccc(Cl)cc1`, the Potency entry in [1], in test [2] and in test [3] was “inactive” throughout. In addition, the compound was called inactive in test [8], in [6] and in test [7].
`COP(=S)(OC)SCN1C(=O)c2ccccc2C1=O`: the compound was classed as inactive in test [4], in [8], in test [5], in test [9] and in [10]. Moreover, the Potency entry in test [2] and in test [3] was “inactive” in each case.
With `CNC(=O)Oc1cccc2ccccc12`, the compound was called inactive in [4], in test [8], in [5], in [9], in test [10] and in test [6]. Moreover, in [7], the compound was called inactive. The Potency entry in test [2] and in test [3] was “inactive” in each case.
Take `CN(C)NC(=O)CCC(=O)O`: the compound was called inactive in test [4], in test [8], in test [5], in test [6] and in [7]. Moreover, the Potency result in test [2] and in test [3] was “inactive” each time.
Regarding `Nc1ccc(N)cc1`, the Potency entry in test [1], in test [2] and in [3] was “inactive” in each case. Also, the call in [9], in [10], in [6] and in test [7] was inactive.
Take `CCCOC(=O)c1ccccc1C(=O)OCCC`: the compound was classed as inactive in test [4], in test [8], in [5], in [9] and in test [10]. The Potency entry in test [2] and in test [3] was “inactive” each time.
As to `Nc1nc(N)nc(NC2CC2)n1`, the result in test [4], in test [5], in test [9] and in test [10] was inactive. Also, the Potency entry in test [2] and in test [3] was “inactive” each time.
Consider `CSc1nnc(C(C)(C)C)c(=O)n1N`, for which the call in [4], in test [5], in [9], in test [10], in test [6] and in test [7] was inactive. Also, the Potency result in test [2] and in [3] was “inactive” throughout.
For the compound `N#Cc1cccc(C#N)c1`, the compound was classed as inactive in [4], in test [8], in test [5], in [6] and in test [7]. Besides, the Potency entry in test [2] and in test [3] was “inactive” throughout.
Take `C=CCN=C=S`: the compound was classed as inactive in test [4], in test [5], in test [9], in test [10], in [6] and in test [7]. Also, the Potency result in test [2] and in [3] was “inactive” in each case.
On to `CCOP(=S)(OCC)Oc1cc(C)nc(C(C)C)n1`, for which the call in [4] and in test [5] was inactive. Also, the Potency entry was “inactive and 49 µM (active)” in test [2]; “inactive and 43.6 µM (active)” in test [3].
